# Only a selection was taken, and hits are over-represented in it overall.
# L3MBTL1 block = blocks human L3MBTL1 | AlphaScreen L3MBTL1–H3K9me1 peptide binding | AID 485360 | 230,000 compounds, 0.66% hits | Q9Y468 | Potency, µM (series often up to 57.1 µM), without a hit: top-dose activity, negative = inhibition, most hits filed as inhibitors; also: nearly all actives have a fitted effect of over 60% in size
#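 Displacement of a biotinylated histone H3(1-15) peptide monomethylated at Lys9 (75 nM) from L3MBTL1 (50 nM) was measured by AlphaScreen after a 30 min room-temperature compound incubation; cefsulodin titration served as intraplate control.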
# RECQ1 inh = inhibitors of human RECQ1 DNA helicase; RECQ1 DNA unwinding, red fluorescence kinetic read; Potency, µM (top dose mostly 57.3 µM), inactives show top-dose activity, negative = inhibition, actives largely listed as inhibitors; 240,000 compounds, 0.54% hits; AID 2549;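 also: plate controls were vehicle for no effect and no enzyme for full effect; nearly all actives have a fitted effect of over 30% in size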
#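 RECQ1T1 50 nM; forked duplex (20 bp + 30-nt ss tails) 200 nM, ATP 2 mM final; pH 8.0, 2 mM MgCl2, 2.5 ug/ml poly(dI-dC); 15 min compound preincubation; discontinuous kinetic read over 2 h at RT.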
# BLM inh = inhibitors of human Bloom syndrome helicase BLM | P54132 | 350,000 compounds, 0.2% hits | recombinant BLM DNA unwinding, fluorescence dequenching | Potency, µM (highest dose often 56.1 µM), for inactives: at the top dose activity change, negative = inhibition, hits mostly inhibitors;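 also: plate controls were vehicle for no effect and no enzyme for full effect; nearly all actives have a fitted effect of over 35% in size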
# TDP1 inh = blocks human tyrosyl-DNA phosphodiesterase 1 | Q9NUW8 | recombinant TDP1, AlphaScreen DNA substrate cleavage | Potency, µM (top dose mostly 130 µM), for inactives: at the top dose activity change, negative = inhibition, actives largely listed as inhibitors | 350,000 compounds, 0.28% hits; also: nearly all actives have a fitted effect of over 40% in size
#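 Tdp1 1 nM final; 15 min RT w/ cpd; substrate 15 nM, 5 min; beads 10 ug/ml, 10 min; AlphaScreen read. Neg ctrl: no enzyme.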
# KDM4E inh = inhibitors of human JMJD2E histone demethylase. B2RXH2. JMJD2E catalytic domain, FDH-coupled NADH fluorescence (FDH is formaldehyde dehydrogenase). Potency, µM (top dose mostly 57.1 µM), for inactives: at the top dose activity change, negative = inhibition, hits mostly inhibitors. 230,000 compounds, 1.6% hits; active = well fitted inhibition curve with a large enough effect, not every such curve was filed as active; inconclusive = small, poorly fitted or top-dose-only effect, or another doubt; inactive = no such curve, though single readings can be large or run the other way;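 also: 0% = wells with enzyme and -100% = buffer wells without enzyme; nearly all actives have a fitted effect of over 50% in size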
# Target sequence (B2RXH2 1-337 limits assumed): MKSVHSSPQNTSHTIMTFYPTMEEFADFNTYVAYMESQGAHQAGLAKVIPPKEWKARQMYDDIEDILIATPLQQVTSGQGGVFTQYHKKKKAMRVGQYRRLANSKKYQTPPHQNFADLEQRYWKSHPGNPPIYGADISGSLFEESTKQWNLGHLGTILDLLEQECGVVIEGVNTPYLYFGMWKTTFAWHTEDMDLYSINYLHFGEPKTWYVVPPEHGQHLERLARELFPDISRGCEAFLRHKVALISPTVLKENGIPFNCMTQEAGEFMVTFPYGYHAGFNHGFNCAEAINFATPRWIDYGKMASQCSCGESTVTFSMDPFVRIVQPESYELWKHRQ
# APEX1 inh = APE1 (human) endonuclease inhibition; Potency, µM (titrated, usually from 65.8 µM), for the others: at the highest dose activity change, negative = inhibition, most hits filed as inhibitors; P27695; 350,000 compounds, 0.35% hits; recombinant APE1, TAMRA/BHQ-2 abasic DNA cleavage fluorescence;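 also: plate controls were vehicle for no effect and reference inhibitor for full effect; nearly all actives have a fitted effect of over 55% in size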
# Target sequence (P27695 whole entry, looked up): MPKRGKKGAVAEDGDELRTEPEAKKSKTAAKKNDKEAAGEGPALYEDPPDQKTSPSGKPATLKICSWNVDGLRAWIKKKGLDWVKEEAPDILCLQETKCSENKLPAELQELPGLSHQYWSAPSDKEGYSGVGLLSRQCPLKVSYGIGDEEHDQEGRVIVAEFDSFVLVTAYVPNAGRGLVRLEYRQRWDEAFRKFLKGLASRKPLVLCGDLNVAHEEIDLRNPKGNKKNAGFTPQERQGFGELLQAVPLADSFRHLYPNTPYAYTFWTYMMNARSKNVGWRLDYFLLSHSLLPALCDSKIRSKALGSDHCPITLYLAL
#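 Incision of a quenched TAMRA/BHQ-2 THF abasic-site duplex (50 nM) by 0.75 nM APE1, after 15 min compound preincubation, measured as fluorescence increase over three 60 s reads. Values normalized to buffer, DMSO and NSC13755 control wells.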
# An asterisk follows results filed as active; i = inactive; ? = inconclusive; · = no result given; ! = not active in a repeat; [ ] = remark or other dose. Unless noted, calls follow the shape of the dose curve; as a rule, active = well fitted curve in the direction sought with a large enough effect; inconclusive = small, poorly fitted or top-dose-only effect, or another doubt; inactive = no such curve, though single readings can be large; an effect the other way counts as inactive or inconclusive. Unless noted, % is scaled to controls: 0 for no effect and ±100 for the full control effect; potency is read from the fitted curve at half-maximal effect.
SMILES,L3MBTL1 block,RECQ1 inh,BLM inh,TDP1 inh,KDM4E inh,APEX1 inh
CCc1cnc2c(c1SCCC(C)C)c(=O)n(C)c(=O)n2C,·,·,-1%,-5%,·,·
O=C(O)CCc1ccc(S(=O)(=O)Nc2cc(C(F)(F)F)ccc2N2CCCC2)cc1,?,·,·,18µM*,·,?
CCOC(=O)c1oc2c(C)c(O)ccc2c(=O)c1-c1nncn1-c1ccccc1,6%,-5%,2%,9%,-7%,-6%
CCc1n(CC(O)COCC2CC=CCC2)c2ccccc2[n+]1C (stereo not given),-2%,-3%,5%,0%,11µM*,3%
CN(C)/C=C/C=C1C(=O)CCCC1=O,28µM*,-9%,-9%,22µM*,-6%,?
COc1ccc(NC(=O)C(=O)NCC(c2ccc3c(c2)OCO3)N2CCN(C)CC2)cc1 (stereo not given),·,·,-7%,2%,·,·
O=C(Nc1nnc(N2CCCCCC2)s1)Nc1cc(F)ccc1F,·,·,-1%,9%,·,·
CC1CC(C)CN(c2ccc([N+](=O)[O-])cc2-c2nn[nH]n2)C1 (stereo not given),-4%,-7%,2%,0%,3.2µM*,-2%
COc1ccc(Cl)cc1Nc1nnc(-c2ccncc2)s1,·,·,-6%,·,·,8.4µM*
COc1cc(C2NC(=O)NC(C)=C2C(=O)OCc2ccccc2)ccc1O (stereo not given),-2%,i,14µM*,9%,2%,1%
CC(=O)N(/C=C1\SC(=S)N(c2ccccc2)C1=O)c1ccccc1,-19%,32µM*,-7%,·,-1%,-10%
Cc1cc(/C=C2/NC(=O)N(c3ccccc3)C2=O)c(C)n1-c1cccnc1,-3%,-7%,-4%,11%,20µM*,13%
COc1cc(OC)c(C2Nc3ccccc3-c3nnc(SCc4ccccc4)nc3O2)cc1OC (stereo not given),·,·,-2%,·,·,·
CCOC(=O)c1cc(-c2cccnc2)nn1-c1ccccc1C,3%,-6%,-4%,4%,-4%,10%
C1=CC2c3ccccc3NC(c3ccncc3)C2C1 (stereo not given),?,-23%,-16%,6%,?,?
O=c1oc2ccc3ccccc3c2cc1-c1nnc(Nc2ccc(Cl)cc2Cl)s1,·,·,-2%,3%[12.3 µM],·,·
Cc1[nH]n(-c2ccccc2)c(=O)c1/C=N/Nc1nncc(-c2ccccc2)n1,25µM*,-5%,-5%,11%,?,-3%
CCCC(=O)Nc1nnc(SCc2cc(=O)n3cccc(C)c3n2)s1,·,·,-12%,-3%,·,·
O=c1cc(-c2ccsc2)oc2cc(-c3ccc4c(c3)OCO4)ccc12,-1%,·,·,7.1µM*,·,13%
O=[N+]([O-])c1ccc(O)c(N=Cc2sc3ccccc3c2O)c1,-17%,-16%,-20%,5%,7.1µM*,?
COc1ncc2nc(-c3ccc(F)cc3)c(=O)n(Cc3cccs3)c2n1,·,i,1%,·,·,-6%
Cc1ccc(S(=O)(=O)Nc2cc(=O)[nH]c(SCC(=O)Nc3cccc(C)c3)n2)cc1,·,-10%,-8%,1%,-2%,-6%
O=C(OC(C(=O)NC1CCCCC1)c1ccccc1F)c1ccco1 (stereo not given),·,·,-4%,1%,·,-5%
CCOC(=O)C1=C(C)N=c2s/c(=C/c3ccc(OCC(=O)O)cc3)c(=O)n2C1c1ccc(SC)cc1 (stereo not given),?,·,?,·,·,7.5µM*
CCN(C(=O)Cn1c(SCc2ccccc2F)nc2cccnc21)c1ccccc1,·,·,0%,2%,·,·
SMILES,L3MBTL1 block,RECQ1 inh,BLM inh,TDP1 inh,KDM4E inh,APEX1 inh
CCOC(=O)C1=C(C)N=c2s/c(=C\c3ccc(OCC(=O)O)cc3)c(=O)n2C1c1ccc(Cl)cc1 (stereo not given),?,·,?,·,·,11µM*
CC(=O)n1cc([C@@H]2C=C(C(=O)N3CCN(Cc4ccccc4)CC3)O[C@H](OCc3ccc(CO)cc3)C2)c2ccccc21,-25%,i,-9%,6%,20µM*,-9%
Oc1cc(O)c2c(c1)O[C@H](c1ccc(O)c(O)c1)[C@@H](O)C2,·,?,-3%,-6%,25µM*,11µM*!
Cc1nc(NC(=O)COC(=O)c2cccs2)c(Cl)cc1Cl,-3%,·,·,5%,·,9%
COc1cc2cccc(OC)c(=O)c2c(OC)c1OC,-5%,-7%,-13%,2%,-24%,14%
COc1ccc2c(=O)c3c(=O)n(Cc4ccco4)c(-c4ccco4)nc3oc2c1,·,2%,-26%,45µM*,?,?
COc1cc(/C=C2/CC/C(=C/c3ccc(O)c(OC)c3)C2=O)ccc1O,-14%,12%,-11%,·,11µM*,3%
COc1ccccc1/C=N\Nc1ccccc1[N+](=O)[O-],-27%,-1%,-7%,·,9%,0%
O=C(CSc1nnc2ccccn12)NC(=O)c1ccccc1Cl,-8%,·,·,25µM*,·,13µM*
Cc1cccc(NC(=O)CSc2nccn2Cc2ccco2)c1C,·,·,-2%,3%,·,16%
COc1ccc(N(CC(=O)NCCc2ccccc2)S(=O)(=O)c2ccccc2)c(OC)c1,·,·,-5%,7%,·,·
Cc1[nH]n(-c2ccccc2)c(=O)c1C=Nc1cccc2cccnc12,-9%,-6%,-18%,5%,?,14%
COc1ccc(C(=O)/C=C/Nc2ccc(S(=O)(=O)Nc3nc(C)cc(C)n3)cc2)cc1OC,5%,-17%,-6%,0%,?,6%
CC[C@@]1(c2ccccc2)NC(=O)NC1=O,·,-9%,-3%,4%,·,0%
CC(=O)c1ccc(NC(=S)Nc2cccc3cnccc23)cc1,·,i,2%,5%,18µM*,2%
S=C(Nc1ccccc1)Nc1nc2ccccc2n1CCOc1ccc(Br)cc1,6.3µM*,-5%,-8%,-1%,2%,8%
CC1(C)CC(=O)C(C(C2=C(O)CC(C)(C)CC2=O)c2ccc(Br)s2)C(=O)C1 (stereo not given),2%,-3%,-4%,0%,20µM*,-1%
CC(NC(=O)c1ccc(N2Cc3ccccc3Oc3ncccc32)s1)c1ccccc1 (stereo not given),·,·,-7%,-3%,·,·
CCOc1ccc(C(=O)c2ccc(O)c(O)c2O)cc1,·,?,-19%,-8%,14µM*,?
NC(=O)c1cc[n+](CC2=C(C(=O)[O-])N3C(=O)[C@@H](NC(=O)Cc4cccs4)[C@@H]3SC2)cc1,·,-4%[25.9 µM],-6%[21.4 µM],16µM*,13%[25.5 µM],·
